Bioassay records as filed in PubChem.
Shown are actives, neighbours in structure and some others; about 0.87% of the full set was active somewhere.
EPAC1 antagonist = qHTS for Antagonist of cAMP-regulated guanine nucleotide exchange factor 3 (EPAC1): primary screen; hit rate 0.14% among 360,000; Potency, µM (titrated, usually from 115 µM), for inactives: at the top dose activity change, negative = inhibition, most hits filed as inhibitors; AID 720709, 2013; Rap guanine nucleotide exchange factor 3 (Homo sapiens), O95398; EPAC1 GEF assay, Rap1b-BODIPY-GDP exchange fluorescence;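 further: potency means the concentration at half of the fitted maximal effect; plate controls were vehicle for no effect and positive control for full effect; nearly all actives have a fitted effect of over 50% in size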
USP1-UAF1 inh = Inhibitors of USP1/UAF1: Primary Screen; Ubiquitin carboxyl-terminal hydrolase 1 (Homo sapiens), O94782; recombinant USP1/UAF1, Ub-Rhodamine cleavage fluorescence; Potency, µM (series often up to 57.1 µM), inactives show top-dose activity change, negative = inhibition, actives largely listed as inhibitors; hit rate 0.23% among 390,000; further: potency means the concentration at half of the fitted maximal effect; on the % scale 0 is the no-effect control and ±100 the full control effect; nearly all actives have a fitted effect of over 60% in size
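In this screen, compounds sit with the deubiquitinase complex (1nM) for 15 min at room temperature before Ub-Rho is added at 150nM final. Fluorescence rise is then followed for 6 reads every 60 seconds.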
EPAC2 antag = qHTS for Antagonist of cAMP-regulated guanine nucleotide exchange factor 2 (EPAC2): primary screen. hit rate 0.18% among 360,000. EPAC2 GEF exchange of Rap1B-BODIPY-GDP, fluorescence. Rap guanine nucleotide exchange factor 4 (Homo sapiens), Q8WZA2. Potency, µM (series often up to 114 µM), inactives show at the top dose activity, negative = inhibition, actives largely listed as inhibitors. AID 720708, 2013; further: potency means the concentration at half of the fitted maximal effect; on the % scale 0 is the no-effect control and ±100 the full control effect; nearly all actives have a fitted effect of over 45% in size
Target sequence (Q8WZA2 whole entry, looked up): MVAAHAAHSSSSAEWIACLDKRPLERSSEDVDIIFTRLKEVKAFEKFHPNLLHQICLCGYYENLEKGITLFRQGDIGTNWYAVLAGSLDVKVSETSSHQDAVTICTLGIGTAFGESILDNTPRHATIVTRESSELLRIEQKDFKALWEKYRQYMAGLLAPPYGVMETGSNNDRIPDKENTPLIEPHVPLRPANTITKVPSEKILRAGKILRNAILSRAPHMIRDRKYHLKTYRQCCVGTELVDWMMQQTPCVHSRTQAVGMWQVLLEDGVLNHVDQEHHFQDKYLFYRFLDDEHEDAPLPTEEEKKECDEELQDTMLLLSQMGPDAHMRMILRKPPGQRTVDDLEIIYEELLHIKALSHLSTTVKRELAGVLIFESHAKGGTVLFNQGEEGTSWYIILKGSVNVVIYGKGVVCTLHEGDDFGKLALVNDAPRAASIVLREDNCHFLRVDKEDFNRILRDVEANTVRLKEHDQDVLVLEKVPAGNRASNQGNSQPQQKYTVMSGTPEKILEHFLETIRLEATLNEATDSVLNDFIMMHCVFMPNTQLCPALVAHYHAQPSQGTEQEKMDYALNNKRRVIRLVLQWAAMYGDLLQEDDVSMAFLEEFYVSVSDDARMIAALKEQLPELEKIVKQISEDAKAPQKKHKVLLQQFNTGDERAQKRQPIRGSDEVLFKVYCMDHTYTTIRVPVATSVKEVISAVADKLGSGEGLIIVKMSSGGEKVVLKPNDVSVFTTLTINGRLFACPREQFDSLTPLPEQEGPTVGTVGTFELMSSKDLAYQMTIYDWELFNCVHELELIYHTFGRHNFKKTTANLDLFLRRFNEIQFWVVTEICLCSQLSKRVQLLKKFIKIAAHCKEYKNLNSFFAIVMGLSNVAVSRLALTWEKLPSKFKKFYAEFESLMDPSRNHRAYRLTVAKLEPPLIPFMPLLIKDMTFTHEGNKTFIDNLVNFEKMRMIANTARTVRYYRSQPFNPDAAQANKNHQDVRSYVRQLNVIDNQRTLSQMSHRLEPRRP
EPAC2 agonist = qHTS for Agonist of cAMP-regulated guanine nucleotide exchange factor 4 (EPAC2): primary screen | EPAC2 activation, biochemical qHTS; response scale: 100% = 6.5 mM cAMP response | hit rate 0.079% among 360,000 | Potency, µM (top dose mostly 154 µM), for inactives: top-dose activation, usual class: activators | AID 720711, 2013 | Rap guanine nucleotide exchange factor 4 (Homo sapiens), Q8WZA2; further: potency means the concentration at half of the fitted maximal effect; nearly all actives have a fitted effect of over 50% in size
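Compounds were titrated in qHTS against a Rap1B-BODIPY-GDP (250 nM) complex with EPAC2 (100 nM) and GDP (50 uM). BODIPY-GDP release tracked at 480/540 nm over 30 min at room temperature, normalized to 6.5 mM cAMP.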
FBPA coupling cs = qHTS Assay for Inhibitors of Fructose-1,6-bisphosphate Aldolase from Giardia Lamblia: Coupling assay counterscreen; coupling enzyme system counterscreen, AmpLite Red fluorescence; activity change, negative = inhibition, % at 58.2 µM, hits read low; hit rate 0.67% among 290,000; AID 2472, 2010; in the data active means activity change below about -30%; further: on the % scale 0 is the no-effect control and ±100 the full control effect
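First, compound is pin-transferred into glyceraldehyde-3-phosphate coupling-enzyme reagent at 57.5 uM final and held 10 min at RT. Next, substrate, coupling system and AmpLite Red are added. After 20 min RT, fluorescence (525/598 nm) is read.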
EPAC1 ag = qHTS for Agonist of cAMP-regulated guanine nucleotide exchange factor 3 (EPAC1): primary screen; hit rate 0.073% among 360,000; Potency, µM (series often up to 154 µM), for the others: at the highest dose activation, hits mostly activators; Rap guanine nucleotide exchange factor 3 (Homo sapiens), O95398; EPAC1 agonist qHTS, biochemical assay; response scale: 100% = response to 6.5 mM cAMP; further: potency means the concentration at half of the fitted maximal effect; nearly all actives have a fitted effect of over 60% in size
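Nucleotide exchange by EPAC1 (100 nM) on Rap1B–BODIPY-GDP (250 nM) in the presence of 50 uM GDP is tracked fluorescently at 480/540 nm over 30 min. Signals are normalized to a 6.5 mM cAMP control.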
Active calls of the source: *; ! = not active in a repeat; [ ] = remark or other dose. Unless noted, the call rests on the fitted dose curve; in most records, active means well fitted curve in the direction sought with a large enough effect; inconclusive means small, poorly fitted or top-dose-only effect, or another doubt; inactive means no such curve, though single readings can be large; an effect the other way counts as inactive or inconclusive.

CN(C)S(=O)(=O)c1ccc2c(c1)/C(=C/c1cc3c([nH]1)CCCC3)C(=O)N2 was read as EPAC1 antagonist 3%, USP1-UAF1 inh 32µM*, EPAC2 antag 12%, EPAC2 agonist 16% and EPAC1 ag inconclusive.
Screening CCOc1ccc2nc(Cl)c(C3CC(c4ccccc4)=NN3C(=O)c3ccco3)cc2c1 (stereo not given) returned FBPA coupling cs -1.
COc1cc(OC)c(NC(=O)c2cncn2-c2ccc(F)cc2)cc1Cl was read as EPAC1 antagonist 14%, USP1-UAF1 inh -6%, EPAC2 antag 12%, EPAC2 agonist 13%, FBPA coupling cs 1 and EPAC1 ag 3%.
For CC[C@H]1C(c2ccc(F)cc2)=NN(c2ccccc2)[C@@H]1CO the results were EPAC1 antagonist -14%, USP1-UAF1 inh -27%, EPAC2 antag 50µM*, EPAC2 agonist 3%, FBPA coupling cs -3 and EPAC1 ag -14%.
Screening CCCC(=O)Nc1cc(OC)c(NC(=O)NC2CCCCC2)cc1OC returned EPAC1 antagonist 20%, USP1-UAF1 inh -11%, EPAC2 antag 5%, EPAC2 agonist -4%, FBPA coupling cs -45* and EPAC1 ag -18%.
For Clc1ccc(-c2csc(=Nc3cccnc3)n2CCCn2ccnc2)cc1Cl the results were EPAC1 antagonist 9%, USP1-UAF1 inh -1%, EPAC2 antag -7%, EPAC2 agonist -2%, FBPA coupling cs 4 and EPAC1 ag 7%.
For CCOC(=O)COc1ccc(CC)cc1C(=O)c1ccn2nc(-c3ccc(Cl)cc3)cc2n1 the results were USP1-UAF1 inh -22%.
Screening O=C(Cc1cccc(NC(=O)C2CCCN(C(=O)C3CCC3)C2)c1)Nc1cccc(C(=O)N2CCCCC2)c1 (stereo not given) returned EPAC1 antagonist -15%, USP1-UAF1 inh -15%, EPAC2 antag 14%, EPAC2 agonist 3% and EPAC1 ag -8%.
For O=C(c1ccc2c(=O)n(C3CCCC3)c(=S)[nH]c2c1)N1CCCCCC1 the results were EPAC1 antagonist -3%, USP1-UAF1 inh -7%, EPAC2 antag 1%, EPAC2 agonist 0%, FBPA coupling cs 0 and EPAC1 ag 2%.
O=C1Nc2ccccc2C1=Nc1cccc([N+](=O)[O-])c1 was read as EPAC1 antagonist -5%, USP1-UAF1 inh -13%, EPAC2 antag 7%, EPAC2 agonist 1%, FBPA coupling cs -1 and EPAC1 ag -1%.
`S=C(Nc1ccc2nc(-c3ccccn3)c(-c3ccccn3)nc2c1)N1CCOCC1` gave EPAC1 antagonist -12%, USP1-UAF1 inh -20%, EPAC2 antag -3%, EPAC2 agonist 5%, FBPA coupling cs -41* and EPAC1 ag 5%.
Oc1ccc(/C=N/NC(=S)Nc2cccnc2)c(O)c1 was read as EPAC1 antagonist -17%, USP1-UAF1 inh -17%, EPAC2 antag -3%, EPAC2 agonist 0%, FBPA coupling cs 5 and EPAC1 ag 2%.
Screening CCOC(=O)c1c(OCC)[nH]c2c1cc(O)c1ccccc12 returned EPAC1 antagonist 3%, USP1-UAF1 inh inconclusive, EPAC2 antag -2%, EPAC2 agonist 5%, FBPA coupling cs -49* and EPAC1 ag 3%.
For O=C(c1ccccc1)c1c[nH]cc1-c1ccccc1 the results were EPAC1 antagonist 9%, USP1-UAF1 inh 0%, EPAC2 antag -1%, EPAC2 agonist -2%, FBPA coupling cs 2 and EPAC1 ag 4%.
For N#C/C(=C/c1ccc(N2CCOCC2)o1)c1nc2ccccc2[nH]1 the results were EPAC1 antagonist -7%, USP1-UAF1 inh 25µM*, EPAC2 antag 46%, EPAC2 agonist 100µM*, FBPA coupling cs -25 and EPAC1 ag 89µM*.
`O=C(Nc1ncccn1)c1cc([N+](=O)[O-])cc([N+](=O)[O-])c1` gave EPAC1 antagonist -17%, USP1-UAF1 inh -13%, EPAC2 antag 2%, EPAC2 agonist -7%, FBPA coupling cs 0 and EPAC1 ag 0%.
Screening O=C1C(Nc2ccc(O)cc2)=C/C(=N/S(=O)(=O)c2cccs2)c2ccccc21 returned EPAC1 antagonist -12%, USP1-UAF1 inh 4.5µM*, EPAC2 antag 3%, EPAC2 agonist 19%, FBPA coupling cs -37* and EPAC1 ag 10%.
Screening C=CCC1(O)C(=O)N2C(=C1C(=O)OCC)c1ccc3ccccc3c1CC2(C)C (stereo not given) returned EPAC1 antagonist inconclusive, USP1-UAF1 inh -22%, EPAC2 antag -27%, EPAC2 agonist 3%, FBPA coupling cs 1 and EPAC1 ag -7%.
Screening COC(=O)[C@H](CCSC)NC(=O)Nc1ccc(OC)c(Cl)c1 returned EPAC1 antagonist -13%, USP1-UAF1 inh -29%, EPAC2 antag 2%[57.1 µM], EPAC2 agonist 19%, FBPA coupling cs 4 and EPAC1 ag 0%.
Screening c1ccc(-c2cn3nc(-c4ccccc4)c(-c4ccccc4)nc3n2)cc1 returned EPAC1 antagonist 26%, USP1-UAF1 inh inconclusive, EPAC2 antag 134%, EPAC2 agonist inconclusive, FBPA coupling cs 5 and EPAC1 ag inconclusive.
`CNC(=S)N/N=C/c1cn(CCOc2ccc(OC)cc2)c2ccccc12` gave EPAC1 antagonist -11%, USP1-UAF1 inh -5%, EPAC2 antag -10%, EPAC2 agonist -10%, FBPA coupling cs 5 and EPAC1 ag 4%.
For N#Cc1c(-c2ccccc2)nc(SCc2cccc(Cl)c2)[nH]c1=O the results were EPAC1 antagonist inconclusive, USP1-UAF1 inh -18%, EPAC2 antag 89µM*, EPAC2 agonist -11%, FBPA coupling cs 11 and EPAC1 ag -5%.
For COc1cc2c(cc1OC)CN(C(=O)Cc1ccc(OC)c(S(=O)(=O)N3CCOCC3)c1)CC2 the results were EPAC1 antagonist 13%, USP1-UAF1 inh -8%, EPAC2 antag 17%, EPAC2 agonist 6%, FBPA coupling cs 0 and EPAC1 ag 3%.
Screening COc1ccc(C2C(C(=O)c3cccs3)=C(O)C(=O)N2c2nncs2)cc1 (stereo not given) returned EPAC1 antagonist -10%, USP1-UAF1 inh 2µM*, EPAC2 antag 18%, EPAC2 agonist -21%, FBPA coupling cs 9 and EPAC1 ag -7%.
COC(=O)CCCC1=CC2=C(c3ccccc3)C(=O)C(C)(OC(=O)C3CCCC3)C(=O)C2=CN1C1CCCCC1 (stereo not given) was read as EPAC1 antagonist -16%, USP1-UAF1 inh -24%, EPAC2 antag 7%, EPAC2 agonist 12%, FBPA coupling cs -31*! and EPAC1 ag 12%.
